These entries were drawn from the full list.
aSyn UTR act = Activators working through SNCA 5'UTR binding (MLPCN); alpha-synuclein 5'UTR reporter, activators screen; activity score, % (tested at 7.5 µM), hits read low; actives 7.1% (n = 300,000); in the data active = activity score below about -60%
* = called active by the depositor.

SMILES	aSyn UTR act
Cc1cc(COc2ccccc2)oc1C(=O)O	-107.5*
O=C(CC1SC(N2CCCC2)=NC1=O)Nc1ccc(C(=O)Nc2ncccc2O)cc1 (stereo not given)	-266.3*
c1ccc2[nH]c(-c3ccnc4ccccc34)nc2c1	-95.9*
O=C(Nc1ccccn1)Nc1ccccc1[N+](=O)[O-]	-90.9*
COc1ccc(-c2csc(NC(=O)C3CCCO3)n2)cc1 (stereo not given)	-102.4*
CNc1sc(C(=O)c2ccc(F)cc2)c(N)c1-c1nc2ccccc2s1	-136.8*
O=C(c1cc2ccccc2oc1=O)N(Cc1cccs1)C1CCS(=O)(=O)C1 (stereo not given)	-104.1*
Clc1ccc(CONc2ncnc3nonc23)c(Cl)c1	-124.1*
Cc1ccc(N/N=C(\C#N)C(=N)N2CCOCC2)cc1	-140.7*
COc1ccc2c(c1)-c1nc(NC(=O)c3cccs3)sc1CC2	-122.3*
S=C(NCc1ccccn1)Nc1ccc(Br)cc1Cl	-143.2*
O=C(CSCCO)Nc1ccc(C2CCCCC2)cc1	-127.0*
CCN(C(=O)c1ccco1)c1nc(-c2ccc(OC)cc2)cs1	-158.6*
O=C(Nc1cccc(-c2csc(Nc3ccc(Cl)cc3)n2)c1)c1cc([N+](=O)[O-])cc(C(F)(F)F)c1	-72.0*
Cc1cccc(Nc2nc(-c3ccc(O)cc3O)cs2)n1	-125.9*
COC(=O)c1ccc(-c2ccc(/C=N/N3C(=O)C4C5C=CC(C6CC56)C4C3=O)o2)cc1 (stereo not given)	-99.6*
C/C(=N\NC(=O)c1sccc1C)c1ccncc1	-108.3*
CC(=O)c1ccc(OCc2cc(C(=O)NC(C)c3cnn(C)c3)no2)cc1 (stereo not given)	-86.7*
CN1CCN(c2ccc(NC(=O)c3cccc(OCc4ccccc4)c3)cc2)CC1	-85.5*
O=C(c1cc(-c2ccc(Cl)c(Cl)c2)on1)N1CCOCC1	-151.5*
CC1(C)Cc2c(sc(NC(=O)c3ccc(Br)o3)c2C#N)CO1	-91.4*
O=C(Nc1nnc(S(=O)(=O)N2CCN(c3ccc(F)cc3)CC2)s1)c1ccccc1	-63.5*
C=CCn1c(O)c(N=NC(=S)Nc2cccc(C)c2)c2ccccc21	93.6
Cc1ccc(-c2cc(C(=O)Nc3cccnc3)[nH]n2)c(O)c1C	-201.6*
COc1ccc(CCn2c(=N)c(C(=O)NCCN3CCOCC3)cc3c(=O)n4cccc(C)c4nc32)cc1OC	-92.5*
SMILES	aSyn UTR act
Nn1c(CSc2ccccn2)nc2ccccc2c1=O	-123.0*
O=c1oc2ccccc2cc1-c1ccccc1	-118.0*
CC(C)CN1C(=O)c2ccc(NC(=O)c3cccs3)cc2C1=O	-129.5*
S=C(NCc1ccc(Cl)c(Cl)c1)Nc1ccc2c(c1)OCO2	-109.9*
NNC(=O)c1ccc2nc(-c3ccc(Br)cc3)cn2c1	-154.0*
COc1ccccc1CNc1ccc(Br)cn1	-113.0*
N#Cc1cn(-c2ccccc2)nc1C(=O)c1ccccc1	-192.0*
CCOC(=O)c1c(C)oc2c1C(=O)c1ccccc1C2=O	-133.7*
O=C(Nc1cccc(F)c1)c1ccc(CSc2ccccc2)o1	-121.3*
CCOc1ccc2nc(NC(=O)c3cnc(C)cn3)sc2c1	-68.5*
CN(C)c1ccc(/C=N/NC(=S)NCc2ccccc2)cc1	-85.2*
Cc1ccc(C(=O)Nc2ccc3c(c2)OCO3)cc1S(=O)(=O)N1CCCC1	-113.5*
COc1ccc(CCCC(=O)Nc2ccccc2F)cc1	-118.1*
COCCNC(=O)c1cc(-c2ccc(Cl)c(Cl)c2)on1	-78.0*
COc1ccc2nc(NC(=O)c3cccs3)sc2c1	-78.3*
Cc1nn(-c2ccccc2)c(Cl)c1/C=N/NC(=O)c1ccc(NS(=O)(=O)c2cccs2)cc1	-109.5*
Oc1ccc(Cl)cc1N=Nc1ccccc1	-70.0*
CCOC(=O)N1CCN(c2nc(-c3ccc(OC)cc3)no2)CC1	-88.2*
CC(=O)Nc1nc2ccccc2n1Cc1ccccc1C	66.6
CC(=O)Nc1ccc(-c2nc3c(C)cccc3[nH]2)cc1	-140.8*
O=C(CNS(=O)(=O)c1ccc2ccccc2c1)OCc1csc(-c2ccccc2)n1	-62.2*
CSc1nsc(SCC(=O)Nc2ccc3c(c2)OCCO3)n1	-135.8*
COc1cc2c(cc1OC)CN(C(=O)c1ccc([N+](=O)[O-])o1)CC2	-175.0*
S=C(N/N=C/c1ccc2ncccc2c1)Nc1ccccc1	108.0
O=C(Nc1cccc(-c2csc(Nc3ccc(Cl)cc3)n2)c1)c1cccc(C(F)(F)F)c1	-70.9*
SMILES	aSyn UTR act
CC(C)(C)C(=O)Nc1nc2cc3c(cc2s1)OCO3	-144.3*
Cc1cc(/C=N/n2cnnc2)c(C)n1-c1ccc(OCc2ccccc2F)cc1	-81.9*
CCOCc1nnc(NC(=O)c2cccc(OC)c2)s1	-96.3*
O=C(O)c1ccc(/C=N\Nc2ccccn2)cc1	-78.8*
CCCc1nc2ccc(NC(C)=O)cc2c(=O)n1Cc1ccc(Cl)cc1	-136.6*
COc1cccc(NC(=O)c2ccc3snnc3c2)c1	-105.0*
Cc1ccc(C=Nc2ccc(N(C)C)cc2)o1	-138.8*
COc1ccc(CCNc2nnc(Sc3nnnn3-c3ccccc3)s2)cc1OC	119.6
Nc1c(C(=O)N/N=C/c2ccccc2)cnn1-c1ccccc1	-107.7*
CC(C)c1ccc2oc(-c3cc(N)ccc3O)nc2c1	-95.4*
O=C(Nc1ccc(C2SCCS2)cc1)c1ccccc1	-88.3*

Screens from PubChem.
